Results taken from the supplement of paper PMC11732987, “Enantioselective OTUD7B fragment discovery through chemoproteomics screening and high-throughput optimisation” (Communications Chemistry, 2025).

How the values were obtained:
Assay in all cases: log2 ratio of Biotin-Ahx-Ub-VS probe labelling (fragment/DMSO); higher = less target engagement (more negative = stronger competition), active = hit call of the paper (q ≤ 0.05, log2 ratio ≤ -1)
Settings in all cases: compound concentration: 200 uM; treatment time: 3 h
USP34 = USP34 (UniProt Q70CQ2)
Summary of the method: (§1)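 Global-median-normalised Spectronaut label-free quantities were compared by unpaired t-test, and values are average log2 ratios of fragment over vehicle. Only proteins with ≥2 unique peptides were used. HEK293T lysate (495 µg per sample) was treated in triplicate with fragment at 200 µM or vehicle for 3 h and then with Biotin-Ahx-Ub-VS at 0.5 µM final for 1 h. Labelled DUBs were then NeutrAvidin-enriched, digested with LysC and trypsin, and run by diaPASEF LC-MS/MS.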

USP36 = biological target: T1, USP36 (UniProt Q9P275)
T1 sequence (whole entry): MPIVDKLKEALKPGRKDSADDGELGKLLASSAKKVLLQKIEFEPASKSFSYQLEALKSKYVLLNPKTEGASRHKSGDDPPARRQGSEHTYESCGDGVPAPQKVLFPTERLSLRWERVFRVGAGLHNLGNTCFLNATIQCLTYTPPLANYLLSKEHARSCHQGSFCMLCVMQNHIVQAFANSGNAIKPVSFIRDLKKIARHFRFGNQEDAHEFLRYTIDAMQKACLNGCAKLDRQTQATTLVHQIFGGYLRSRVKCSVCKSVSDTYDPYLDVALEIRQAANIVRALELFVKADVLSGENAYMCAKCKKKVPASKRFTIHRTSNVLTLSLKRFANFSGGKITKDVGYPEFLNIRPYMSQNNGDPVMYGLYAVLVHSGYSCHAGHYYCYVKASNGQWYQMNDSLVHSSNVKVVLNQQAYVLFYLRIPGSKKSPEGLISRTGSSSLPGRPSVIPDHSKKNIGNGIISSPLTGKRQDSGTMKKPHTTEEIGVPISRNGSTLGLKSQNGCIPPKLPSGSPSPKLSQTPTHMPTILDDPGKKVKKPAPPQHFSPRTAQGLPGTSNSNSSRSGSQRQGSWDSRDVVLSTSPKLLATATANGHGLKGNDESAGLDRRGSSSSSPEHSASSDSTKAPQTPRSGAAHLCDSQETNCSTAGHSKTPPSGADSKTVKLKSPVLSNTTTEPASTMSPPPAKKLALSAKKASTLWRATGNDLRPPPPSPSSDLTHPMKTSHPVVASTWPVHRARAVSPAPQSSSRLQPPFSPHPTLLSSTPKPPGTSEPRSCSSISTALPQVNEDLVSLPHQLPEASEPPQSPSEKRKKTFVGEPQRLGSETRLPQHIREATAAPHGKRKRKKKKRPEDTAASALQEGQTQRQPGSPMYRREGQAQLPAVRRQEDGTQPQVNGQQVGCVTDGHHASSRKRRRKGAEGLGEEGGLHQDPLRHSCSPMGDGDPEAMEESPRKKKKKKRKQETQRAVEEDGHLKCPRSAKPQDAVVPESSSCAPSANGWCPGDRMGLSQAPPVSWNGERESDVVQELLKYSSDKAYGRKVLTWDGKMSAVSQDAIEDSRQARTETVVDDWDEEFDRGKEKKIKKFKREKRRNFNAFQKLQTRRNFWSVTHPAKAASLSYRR
Summary of the method: as §1

USP38 = biological target: T2, USP38 (UniProt Q8NB14)
T2 sequence (whole entry): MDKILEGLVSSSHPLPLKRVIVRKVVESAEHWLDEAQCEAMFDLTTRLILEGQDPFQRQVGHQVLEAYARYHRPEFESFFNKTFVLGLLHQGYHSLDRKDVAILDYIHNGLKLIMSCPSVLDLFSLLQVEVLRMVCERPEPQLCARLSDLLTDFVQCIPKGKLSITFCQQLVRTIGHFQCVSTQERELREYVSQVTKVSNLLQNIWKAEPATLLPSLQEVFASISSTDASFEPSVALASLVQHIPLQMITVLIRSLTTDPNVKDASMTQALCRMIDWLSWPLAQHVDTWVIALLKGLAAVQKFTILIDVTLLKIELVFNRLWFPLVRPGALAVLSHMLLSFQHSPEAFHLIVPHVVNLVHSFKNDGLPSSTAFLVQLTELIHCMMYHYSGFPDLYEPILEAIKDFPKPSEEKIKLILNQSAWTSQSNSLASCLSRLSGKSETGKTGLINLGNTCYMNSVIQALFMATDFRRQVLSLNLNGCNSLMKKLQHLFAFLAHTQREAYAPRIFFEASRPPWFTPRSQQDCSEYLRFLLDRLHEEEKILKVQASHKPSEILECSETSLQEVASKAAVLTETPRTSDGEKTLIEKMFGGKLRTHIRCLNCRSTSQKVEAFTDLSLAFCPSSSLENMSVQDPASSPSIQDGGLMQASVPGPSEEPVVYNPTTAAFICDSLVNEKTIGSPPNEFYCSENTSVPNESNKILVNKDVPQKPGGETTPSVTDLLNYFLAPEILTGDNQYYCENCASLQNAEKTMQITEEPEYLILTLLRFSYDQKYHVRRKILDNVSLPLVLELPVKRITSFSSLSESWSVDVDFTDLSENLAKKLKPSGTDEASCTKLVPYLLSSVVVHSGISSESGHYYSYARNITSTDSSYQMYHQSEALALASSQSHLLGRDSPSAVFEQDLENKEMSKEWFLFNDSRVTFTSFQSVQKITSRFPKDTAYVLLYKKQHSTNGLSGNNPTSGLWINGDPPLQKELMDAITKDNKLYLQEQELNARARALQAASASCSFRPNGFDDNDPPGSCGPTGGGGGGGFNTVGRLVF
Summary of the method: as §1

USP39 = biological target: T3, USP39 (UniProt Q53GS9)
T3 sequence (whole entry): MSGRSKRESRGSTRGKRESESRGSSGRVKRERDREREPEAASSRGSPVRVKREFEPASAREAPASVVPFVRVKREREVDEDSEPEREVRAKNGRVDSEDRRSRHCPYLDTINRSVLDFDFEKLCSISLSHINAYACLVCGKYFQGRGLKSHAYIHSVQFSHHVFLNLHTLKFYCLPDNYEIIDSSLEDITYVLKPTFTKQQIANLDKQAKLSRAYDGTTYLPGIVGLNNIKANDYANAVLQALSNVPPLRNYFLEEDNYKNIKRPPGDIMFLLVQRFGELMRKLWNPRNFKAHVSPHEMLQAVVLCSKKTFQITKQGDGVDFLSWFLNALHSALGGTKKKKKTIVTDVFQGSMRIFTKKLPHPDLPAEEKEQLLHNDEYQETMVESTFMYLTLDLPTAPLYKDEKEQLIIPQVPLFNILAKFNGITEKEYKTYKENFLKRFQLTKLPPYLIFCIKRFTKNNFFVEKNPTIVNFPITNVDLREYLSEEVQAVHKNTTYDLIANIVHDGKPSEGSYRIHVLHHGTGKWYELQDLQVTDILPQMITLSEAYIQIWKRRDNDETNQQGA
Summary of the method: as §1

USP4 = biological target: T4, USP4 (UniProt Q13107)
T4 sequence (whole entry): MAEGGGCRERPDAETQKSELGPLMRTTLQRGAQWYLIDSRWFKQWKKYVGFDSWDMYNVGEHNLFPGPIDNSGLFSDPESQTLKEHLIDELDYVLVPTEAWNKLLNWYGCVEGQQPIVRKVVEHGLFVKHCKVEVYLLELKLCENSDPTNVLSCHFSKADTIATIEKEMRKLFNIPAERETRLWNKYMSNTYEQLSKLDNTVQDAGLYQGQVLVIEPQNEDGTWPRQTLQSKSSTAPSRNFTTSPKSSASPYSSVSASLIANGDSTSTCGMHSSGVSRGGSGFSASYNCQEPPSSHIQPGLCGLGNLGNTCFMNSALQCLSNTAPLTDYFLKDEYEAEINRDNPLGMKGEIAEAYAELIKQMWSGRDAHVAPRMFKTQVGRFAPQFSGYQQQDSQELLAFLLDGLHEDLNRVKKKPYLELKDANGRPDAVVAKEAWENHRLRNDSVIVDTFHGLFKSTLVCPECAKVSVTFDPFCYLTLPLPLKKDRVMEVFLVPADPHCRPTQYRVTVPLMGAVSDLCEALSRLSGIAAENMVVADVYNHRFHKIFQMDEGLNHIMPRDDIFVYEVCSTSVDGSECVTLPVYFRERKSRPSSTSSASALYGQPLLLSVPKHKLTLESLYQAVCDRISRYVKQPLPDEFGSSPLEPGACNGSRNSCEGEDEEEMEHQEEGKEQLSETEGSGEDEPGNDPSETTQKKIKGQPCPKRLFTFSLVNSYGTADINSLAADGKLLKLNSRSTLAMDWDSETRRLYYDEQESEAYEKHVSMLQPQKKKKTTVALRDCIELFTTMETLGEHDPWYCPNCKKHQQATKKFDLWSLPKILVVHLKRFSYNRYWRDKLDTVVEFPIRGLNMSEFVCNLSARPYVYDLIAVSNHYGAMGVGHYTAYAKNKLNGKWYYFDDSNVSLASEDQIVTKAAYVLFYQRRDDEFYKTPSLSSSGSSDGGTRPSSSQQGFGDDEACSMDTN
Summary of the method: as §1

Measured: log2 ratio of Biotin-Ahx-Ub-VS probe labelling

Chain of USP34 (Q70CQ2 whole entry, the tested form may be a part): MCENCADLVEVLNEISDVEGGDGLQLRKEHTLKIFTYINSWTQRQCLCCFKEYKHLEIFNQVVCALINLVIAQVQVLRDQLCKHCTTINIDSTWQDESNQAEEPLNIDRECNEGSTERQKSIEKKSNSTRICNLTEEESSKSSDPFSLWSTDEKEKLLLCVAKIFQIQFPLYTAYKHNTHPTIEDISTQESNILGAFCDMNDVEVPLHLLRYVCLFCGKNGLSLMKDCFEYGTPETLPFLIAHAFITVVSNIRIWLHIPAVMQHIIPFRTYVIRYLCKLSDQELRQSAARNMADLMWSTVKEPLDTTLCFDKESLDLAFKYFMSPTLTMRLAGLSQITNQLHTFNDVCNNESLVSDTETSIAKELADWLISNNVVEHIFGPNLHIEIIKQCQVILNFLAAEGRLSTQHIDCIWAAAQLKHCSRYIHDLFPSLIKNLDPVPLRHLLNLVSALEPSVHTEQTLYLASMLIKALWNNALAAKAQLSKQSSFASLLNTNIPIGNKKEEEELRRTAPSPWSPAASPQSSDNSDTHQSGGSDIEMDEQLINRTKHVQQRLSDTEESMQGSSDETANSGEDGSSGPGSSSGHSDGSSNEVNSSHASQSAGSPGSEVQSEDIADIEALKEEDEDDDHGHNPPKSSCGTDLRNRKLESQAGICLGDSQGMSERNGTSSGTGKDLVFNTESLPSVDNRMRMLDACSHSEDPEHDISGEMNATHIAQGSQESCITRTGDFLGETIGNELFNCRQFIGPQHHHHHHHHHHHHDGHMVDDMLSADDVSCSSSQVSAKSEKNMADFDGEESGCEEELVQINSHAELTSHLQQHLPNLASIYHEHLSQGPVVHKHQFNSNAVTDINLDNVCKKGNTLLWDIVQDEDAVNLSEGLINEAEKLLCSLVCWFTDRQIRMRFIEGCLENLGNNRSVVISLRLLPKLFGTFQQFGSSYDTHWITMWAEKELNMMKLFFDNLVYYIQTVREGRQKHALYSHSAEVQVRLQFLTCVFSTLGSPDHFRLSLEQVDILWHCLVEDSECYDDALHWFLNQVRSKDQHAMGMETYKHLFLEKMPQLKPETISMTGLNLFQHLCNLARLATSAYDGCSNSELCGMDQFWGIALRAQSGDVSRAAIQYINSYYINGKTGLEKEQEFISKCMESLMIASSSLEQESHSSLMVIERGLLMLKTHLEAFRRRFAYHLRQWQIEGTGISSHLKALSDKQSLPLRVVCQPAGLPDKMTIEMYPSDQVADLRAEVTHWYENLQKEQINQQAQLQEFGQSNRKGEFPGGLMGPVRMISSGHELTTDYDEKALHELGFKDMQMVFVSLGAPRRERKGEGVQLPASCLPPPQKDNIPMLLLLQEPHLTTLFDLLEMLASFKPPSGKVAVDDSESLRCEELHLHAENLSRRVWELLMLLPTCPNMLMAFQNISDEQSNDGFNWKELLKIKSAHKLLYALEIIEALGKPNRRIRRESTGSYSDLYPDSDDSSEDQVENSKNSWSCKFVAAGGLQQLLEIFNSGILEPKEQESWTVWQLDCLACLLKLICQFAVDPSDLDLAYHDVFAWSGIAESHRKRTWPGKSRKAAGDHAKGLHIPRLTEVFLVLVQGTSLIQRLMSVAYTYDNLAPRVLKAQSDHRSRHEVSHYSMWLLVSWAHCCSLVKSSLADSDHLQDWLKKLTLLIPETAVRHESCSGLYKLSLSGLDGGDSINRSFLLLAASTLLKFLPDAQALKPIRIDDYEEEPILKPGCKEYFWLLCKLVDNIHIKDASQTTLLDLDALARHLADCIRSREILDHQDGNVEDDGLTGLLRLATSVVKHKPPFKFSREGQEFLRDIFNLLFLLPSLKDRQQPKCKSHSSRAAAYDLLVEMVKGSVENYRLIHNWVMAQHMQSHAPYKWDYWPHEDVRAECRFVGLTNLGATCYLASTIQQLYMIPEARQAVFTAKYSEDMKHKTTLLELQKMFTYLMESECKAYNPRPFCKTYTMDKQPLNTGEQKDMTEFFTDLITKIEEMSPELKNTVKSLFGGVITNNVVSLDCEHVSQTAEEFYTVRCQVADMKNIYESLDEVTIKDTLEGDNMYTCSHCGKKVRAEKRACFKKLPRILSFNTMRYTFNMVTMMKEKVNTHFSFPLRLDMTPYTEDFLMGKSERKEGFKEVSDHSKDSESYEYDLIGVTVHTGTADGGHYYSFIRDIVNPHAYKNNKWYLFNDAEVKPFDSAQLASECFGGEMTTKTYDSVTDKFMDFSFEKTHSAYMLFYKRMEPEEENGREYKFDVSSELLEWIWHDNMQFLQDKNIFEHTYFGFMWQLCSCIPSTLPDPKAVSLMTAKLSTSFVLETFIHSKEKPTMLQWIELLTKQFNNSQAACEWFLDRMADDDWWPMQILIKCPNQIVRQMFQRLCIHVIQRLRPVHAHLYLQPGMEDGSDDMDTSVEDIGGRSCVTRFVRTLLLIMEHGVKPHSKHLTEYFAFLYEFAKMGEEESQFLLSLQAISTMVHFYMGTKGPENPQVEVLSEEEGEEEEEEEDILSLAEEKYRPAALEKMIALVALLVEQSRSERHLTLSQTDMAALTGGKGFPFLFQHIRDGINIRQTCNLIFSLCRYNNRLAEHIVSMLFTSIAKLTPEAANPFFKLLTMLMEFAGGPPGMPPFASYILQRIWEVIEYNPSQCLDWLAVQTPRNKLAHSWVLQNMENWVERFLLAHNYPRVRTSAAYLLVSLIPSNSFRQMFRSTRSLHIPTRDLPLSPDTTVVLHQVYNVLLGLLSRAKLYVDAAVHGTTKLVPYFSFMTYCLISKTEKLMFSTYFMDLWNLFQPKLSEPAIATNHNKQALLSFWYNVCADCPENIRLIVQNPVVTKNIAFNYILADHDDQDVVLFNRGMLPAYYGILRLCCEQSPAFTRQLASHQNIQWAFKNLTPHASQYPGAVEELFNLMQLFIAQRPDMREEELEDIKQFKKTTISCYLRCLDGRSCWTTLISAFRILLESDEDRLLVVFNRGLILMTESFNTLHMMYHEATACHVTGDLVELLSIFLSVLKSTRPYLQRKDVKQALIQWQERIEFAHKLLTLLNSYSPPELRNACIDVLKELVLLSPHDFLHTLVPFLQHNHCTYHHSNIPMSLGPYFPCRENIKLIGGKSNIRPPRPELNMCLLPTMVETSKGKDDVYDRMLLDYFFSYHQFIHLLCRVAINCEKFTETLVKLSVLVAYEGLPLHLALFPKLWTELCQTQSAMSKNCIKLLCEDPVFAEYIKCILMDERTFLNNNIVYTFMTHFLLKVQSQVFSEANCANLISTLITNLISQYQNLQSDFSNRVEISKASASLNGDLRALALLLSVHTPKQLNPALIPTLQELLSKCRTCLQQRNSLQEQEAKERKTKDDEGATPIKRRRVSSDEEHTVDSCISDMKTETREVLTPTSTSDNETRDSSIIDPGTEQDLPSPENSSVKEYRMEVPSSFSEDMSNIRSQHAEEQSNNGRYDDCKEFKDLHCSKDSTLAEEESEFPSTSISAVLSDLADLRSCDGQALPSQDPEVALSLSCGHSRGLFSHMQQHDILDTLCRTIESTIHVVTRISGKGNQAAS

Cc1cc(CC(C)NC(=O)CCl)n[nH]1 (stereo not given)
inactive: USP34 -0.00217 | USP36 -0.0115 | USP38 -0.279 | USP39 -0.196 | USP4 -0.0597
